Source: PubChem (The Scripps Research Institute Molecular Screening Center)
FBW7 activator: activators of human E3 ligase FBW7. AID 1259310. 650,000 tested, 0.13% active. normalized activity (activation), % at 26.1 µM. Q969H0. AlphaScreen FBW7–phospho-cyclin E peptide binding, activator screen; in the data active = normalized activity above about 1.9%;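 note: purified mutant Fbw7 with reduced substrate affinity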
Target sequence (Q969H0 whole entry, looked up): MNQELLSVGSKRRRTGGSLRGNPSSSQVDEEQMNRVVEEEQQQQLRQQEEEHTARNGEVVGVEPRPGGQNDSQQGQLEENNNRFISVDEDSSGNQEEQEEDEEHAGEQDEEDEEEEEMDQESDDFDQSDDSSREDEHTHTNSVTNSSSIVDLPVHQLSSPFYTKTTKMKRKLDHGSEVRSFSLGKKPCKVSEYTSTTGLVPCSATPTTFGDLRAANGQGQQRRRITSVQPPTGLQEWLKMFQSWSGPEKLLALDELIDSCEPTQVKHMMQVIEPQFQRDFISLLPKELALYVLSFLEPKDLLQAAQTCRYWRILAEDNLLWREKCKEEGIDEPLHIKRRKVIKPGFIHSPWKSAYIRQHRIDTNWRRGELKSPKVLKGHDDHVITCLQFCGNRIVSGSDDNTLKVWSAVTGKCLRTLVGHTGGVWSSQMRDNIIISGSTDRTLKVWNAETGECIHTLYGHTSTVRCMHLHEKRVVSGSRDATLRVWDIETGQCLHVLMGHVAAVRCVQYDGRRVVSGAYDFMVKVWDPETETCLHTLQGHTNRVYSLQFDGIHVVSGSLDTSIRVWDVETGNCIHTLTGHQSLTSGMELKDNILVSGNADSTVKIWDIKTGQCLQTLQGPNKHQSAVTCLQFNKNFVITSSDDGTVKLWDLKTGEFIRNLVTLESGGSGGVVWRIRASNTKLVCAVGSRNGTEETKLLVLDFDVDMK
GPR151 activ: activators of human GPR151 | AID 1508602 | PathHunter beta-arrestin GPR151 cells, luminescence | activation, % at 11.2 µM | Q8TDV0 | 650,000 tested, 1% active; in the data active = activation above about 4.9%;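 note: 0% = median of compound wells and 100% = cells with positive control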
MITF inh: inhibitors of human MITF | AlphaScreen MITF homodimerization, bead proximity signal | inhibition, % at 2.6 µM | 650,000 tested, 0.91% active; in the data active = inhibition above about 50%;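 note: 0% = vehicle wells with protein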
TEAD-YAP inh: TEAD-YAP interaction inhibition. HEK-TIYL cells, TEAD-Gal4/YAP UAS-luciferase luminescence. inhibition, % at 9.12 µM. 640,000 tested, 1.4% active. AID 1259422; in the data active = inhibition above about 32%;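 note: 0% = median of test compound wells and 100% = reference inhibitor wells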
Numbers without * were called inactive. Compounds with a hit are over-represented: about 3.4% of the library has one in this group of screens.

SMILES | FBW7 activator | GPR151 activ | MITF inh | TEAD-YAP inh
COc1ccc(N(Cc2ccccc2)C(=O)c2nc(S(C)(=O)=O)ncc2Cl)cc1 | 0 | 0 | 6 | 98*
Clc1cccc(-c2cnn3c(NCc4cccs4)ccnc23)c1 | 0 | 0 | -10 | -35
CC(C)C(c1nnnn1Cc1ccc(F)cc1)N1CCN(C2CCCC2)CC1 (configuration not stated) | 0 | -1 | 17 | 4
Cc1ccc(NCc2ccccc2O)cc1 | 0 | 1 | 12 | -28
CCN1/C(=C/c2ccc3ccccc3[n+]2CC)Sc2ccc(C)cc21 | -1 | 0 | -9 | 79*
Cc1ccc(NC(=O)c2nnn(-c3cccc(C)c3)c2N)cc1 | 0 | 0 | 7 | -87
CCCCN(C)C(=O)c1cc(COc2c(F)cccc2F)on1 | 0 | 1 | 13 | 5
CC(=O)Oc1ccccc1-c1nc2s/c(=C/c3ccc(Cl)cc3)c(=O)n2n1 | 0 | -1 | 4 | 2
COc1cc(C(=O)Nc2cccc(-c3nc4cccnc4s3)c2C)cc(OC)c1OC | 0 | -1 | -1 | -4
CC1=C(C(=O)Nc2cccc([N+](=O)[O-])c2)C2(CCCCC2)OC1=O | 1 | 1 | 24 | -11
CCOc1ccc(N/C=C/C(=O)c2cccs2)cc1 | 1 | 0 | 17 | 37*
CCOc1cccc(OCCCNCCN)c1 | 0 | 3 | 25 | 10
C=CCc1ccccc1OCC(=O)N/N=C/c1ccccc1 | 0 | 0 | -6 | 51*
Brc1cccc(Nc2nc3nonc3nc2NCc2ccco2)c1 | 1 | 0 | -4 | 87*
CC1=NN(C(N)=S)C(=O)C1N=Nc1ccccc1C (configuration not stated) | -1 | -5 | 9 | -15
O=C(CSc1ccc(Cl)cc1)Nc1nc2ccc(-c3ccncc3)cc2s1 | 1 | 1 | 0 | 77*
CN(C)CCOc1cc(-c2cn[nH]c2)ccc1NC(=O)C(O)c1ccc(F)cc1 (configuration not stated) | 0 | -1 | 7 | -2
CC1=Nc2cc([N+](=O)[O-])ccc2/C1=C/c1sc(=S)[nH]c1O | 0 | 0 | 16 | 4
Oc1c(CN2CCCCC2)cc(COCc2ccccc2)c2cccnc12 | -1 | 0 | 98* | 74*
O=C(O)c1cc(-c2ccc(O)c(O)c2)nc2n[nH]c(-c3ccc(F)cc3)c12 | 0 | 0 | 20 | 1
CCOC(=O)C1=C(CC)NC2=C(C(=O)CC(C)(C)C2)C1c1ccc(OC)cc1 (configuration not stated) | 1 | -1 | 13 | 15
CC(=O)Nc1cccc(-c2cnc3c(N4CCN(C)CC4)nccn23)c1 | -1 | 1 | 13 | -68
OC1CCN(c2cc(F)cc(-c3ccnc(Nc4ccc(-n5cnc(-c6ccccn6)n5)cc4)n3)c2)CC1 | 0 | 1 | 3 | 85*
Cc1ccc(NC(=O)/C=C/c2ccco2)nc1 | 0 | -1 | 3 | 24
CCOC(=O)N1CCN(C(=O)C2CCN(Cc3cc(OC)ccc3OC)CC2)CC1 | 0 | 0 | 41 | 3
SMILES | FBW7 activator | GPR151 activ | MITF inh | TEAD-YAP inh
CCOC(=O)c1ccc(CN(Cc2ccc(C)cc2)S(=O)(=O)c2ccc(C)cc2)cc1 | 0 | -2 | 10 | 0
CCCC1=Nc2cc(C(=O)NCCOC)ccc2Sc2ccccc21 | 0 | 0 | 9 | 51*
NS(=O)(=O)c1ccc(Nc2nccc(-c3cccc(Nc4ccccc4)c3)n2)cc1 | 0 | 3 | 1 | 54*
CC(/C=N\NC(=O)c1ccccn1)=C\c1ccccc1 | 0 | -4 | 10 | 34*
CCCCOC(=O)c1ccccc1C(=O)c1ccc2nc(NC(=O)OC)[nH]c2c1 | 0 | 0 | 3 | 39*
COC(C(=O)N1CCC[C@@H]2CN(Cc3ccccn3)CC[C@@H]21)c1ccccc1 (some centres not stated) | 0 | 0 | 7 | -3
OCCCNc1ccc2ncc(-c3ccc(F)cc3)n2n1 | 0 | -1 | 2 | 54*
O=C(NCCOC12CC3CC(CC(C3)C1)C2)c1cc([N+](=O)[O-])ccc1Cl | 0 | -1 | 7 | 33*
CC(C)COCc1ccc(O)c2ncccc12 | -2 | 0 | 59* | 22
OCCOCCN1CCN(Cc2ccc(Br)cc2)CC1 | 0 | 2 | -9 | 11
c1ccc(COc2ccc(CN3CCOCC3)cc2)cc1 | 0 | -4 | -14 | 71*
CCOC(=O)c1[nH]c(C)c(C(=O)Nc2ccccc2SC)c1C | 0 | 1 | -3 | 52*
CCOC(=O)C1=C(C)N=c2s/c(=C\c3ccc(-c4ccc(Cl)c(C(=O)O)c4)o3)c(=O)n2C1c1ccccc1 (configuration not stated) | 0 | -1 | 9 | -12
FC(F)(F)c1cccc(Nc2nccn3c(-c4cccc5cccnc45)cnc23)c1 | 0 | 0 | -9 | 18
COC(=O)CCCNc1nncc(-c2ccc3c(c2)OCO3)n1 | 0 | 1 | 2 | 35*
COc1ccc(-n2c(SC)nnc2-c2cccs2)cc1 | 0 | 1 | 6 | 14
CCOc1ccc(NC(=O)C(=O)NCN(C(=O)CCl)c2ccccc2)cc1 | 0 | -1 | 18 | 47*
CC(=O)Oc1ccc2c(=O)c(-c3ccc4c(c3)OCCCO4)coc2c1 | 0 | -2 | 4 | 67*
CC1(C)CC(=O)C2=C(C1)OC(N)=C(C#N)C2c1ccc(N2CCCC2)cc1 (configuration not stated) | 0 | 0 | 0 | 2
OCCNc1nc(NC2CCN(Cc3ccccc3)CC2)nc2c1ncn2-c1ccsc1 | 0 | -2 | 11 | 28
CCCCN(CC)C(=O)CSc1nc2c(sc(=S)n2-c2ccccc2OCC)c(=O)n1-c1ccccc1 | 0 | -2 | 19 | 9
O=C1N=C(N2CCOCC2)S/C1=C/c1ccccc1OCc1ccc([N+](=O)[O-])cc1 | 0 | 2 | -31 | 7
CCCOC(=O)C1=C(C)NC2=C(C(=O)CC(c3ccc(OC)c(OC)c3)C2)C1c1ccc(Cl)cc1Cl (configuration not stated) | 0 | -1 | 12 | 4
CCOC(=O)c1c(NC(=O)CSc2nnc(CNC(=O)c3ccccc3OC)n2CCc2ccccc2)sc2c1CCCC2 | 1 | -2 | 5 | -1
c1nc(NCC2CCCCC2)c2ccsc2n1 | 0 | 0 | -9 | 36*
Cn1cc(-c2nc(Nc3ccc(-n4cnc(N5CCC(O)CC5)n4)cc3)ncc2Cl)cn1 | 0 | -1 | 24 | 72*
CCCOCc1cc(CN2CCCCC2)c(O)c2ncccc12 | -1 | 4 | 106* | 71*
Cc1cc(C)cc(NC(=O)c2cnn3ccccc23)c1 | 0 | 0 | 14 | -42
